Here are results for 60 molecules from PubChem BioAssay AID588689 (Southern Research Specialized Biocontainment Screening …, 2011).

The target of this assay is Genome polyprotein (Dengue virus type 2 (strain 16681-PDK53)) (UniProt P29991). Description: flavivirus cap methylation enzyme inhibition – biochemical, confirmation dose response, primary screen (AID 588689). The conditions noted are these: Dengue-2 NS5 methyltransferase capping enzyme assay, at 25 µM, stronger effect = higher value.
[1] abbreviates: measured here: pilot screen replicate inhibition.

Molecules are shown by their SMILES. Hit rate of the full screen: of about 340,000 compounds, about 1,000 (0.29%) were called active. Rule as the data show it: inconclusive = inhibition above about 29% without an active follow-up result; inactive = below that. These entries were drawn from the full list. Results with a measured potency or affinity are listed apart.

Genome polyprotein (Dengue virus type 2 (strain 16681-PDK53)), sequence (P29991 whole entry, looked up): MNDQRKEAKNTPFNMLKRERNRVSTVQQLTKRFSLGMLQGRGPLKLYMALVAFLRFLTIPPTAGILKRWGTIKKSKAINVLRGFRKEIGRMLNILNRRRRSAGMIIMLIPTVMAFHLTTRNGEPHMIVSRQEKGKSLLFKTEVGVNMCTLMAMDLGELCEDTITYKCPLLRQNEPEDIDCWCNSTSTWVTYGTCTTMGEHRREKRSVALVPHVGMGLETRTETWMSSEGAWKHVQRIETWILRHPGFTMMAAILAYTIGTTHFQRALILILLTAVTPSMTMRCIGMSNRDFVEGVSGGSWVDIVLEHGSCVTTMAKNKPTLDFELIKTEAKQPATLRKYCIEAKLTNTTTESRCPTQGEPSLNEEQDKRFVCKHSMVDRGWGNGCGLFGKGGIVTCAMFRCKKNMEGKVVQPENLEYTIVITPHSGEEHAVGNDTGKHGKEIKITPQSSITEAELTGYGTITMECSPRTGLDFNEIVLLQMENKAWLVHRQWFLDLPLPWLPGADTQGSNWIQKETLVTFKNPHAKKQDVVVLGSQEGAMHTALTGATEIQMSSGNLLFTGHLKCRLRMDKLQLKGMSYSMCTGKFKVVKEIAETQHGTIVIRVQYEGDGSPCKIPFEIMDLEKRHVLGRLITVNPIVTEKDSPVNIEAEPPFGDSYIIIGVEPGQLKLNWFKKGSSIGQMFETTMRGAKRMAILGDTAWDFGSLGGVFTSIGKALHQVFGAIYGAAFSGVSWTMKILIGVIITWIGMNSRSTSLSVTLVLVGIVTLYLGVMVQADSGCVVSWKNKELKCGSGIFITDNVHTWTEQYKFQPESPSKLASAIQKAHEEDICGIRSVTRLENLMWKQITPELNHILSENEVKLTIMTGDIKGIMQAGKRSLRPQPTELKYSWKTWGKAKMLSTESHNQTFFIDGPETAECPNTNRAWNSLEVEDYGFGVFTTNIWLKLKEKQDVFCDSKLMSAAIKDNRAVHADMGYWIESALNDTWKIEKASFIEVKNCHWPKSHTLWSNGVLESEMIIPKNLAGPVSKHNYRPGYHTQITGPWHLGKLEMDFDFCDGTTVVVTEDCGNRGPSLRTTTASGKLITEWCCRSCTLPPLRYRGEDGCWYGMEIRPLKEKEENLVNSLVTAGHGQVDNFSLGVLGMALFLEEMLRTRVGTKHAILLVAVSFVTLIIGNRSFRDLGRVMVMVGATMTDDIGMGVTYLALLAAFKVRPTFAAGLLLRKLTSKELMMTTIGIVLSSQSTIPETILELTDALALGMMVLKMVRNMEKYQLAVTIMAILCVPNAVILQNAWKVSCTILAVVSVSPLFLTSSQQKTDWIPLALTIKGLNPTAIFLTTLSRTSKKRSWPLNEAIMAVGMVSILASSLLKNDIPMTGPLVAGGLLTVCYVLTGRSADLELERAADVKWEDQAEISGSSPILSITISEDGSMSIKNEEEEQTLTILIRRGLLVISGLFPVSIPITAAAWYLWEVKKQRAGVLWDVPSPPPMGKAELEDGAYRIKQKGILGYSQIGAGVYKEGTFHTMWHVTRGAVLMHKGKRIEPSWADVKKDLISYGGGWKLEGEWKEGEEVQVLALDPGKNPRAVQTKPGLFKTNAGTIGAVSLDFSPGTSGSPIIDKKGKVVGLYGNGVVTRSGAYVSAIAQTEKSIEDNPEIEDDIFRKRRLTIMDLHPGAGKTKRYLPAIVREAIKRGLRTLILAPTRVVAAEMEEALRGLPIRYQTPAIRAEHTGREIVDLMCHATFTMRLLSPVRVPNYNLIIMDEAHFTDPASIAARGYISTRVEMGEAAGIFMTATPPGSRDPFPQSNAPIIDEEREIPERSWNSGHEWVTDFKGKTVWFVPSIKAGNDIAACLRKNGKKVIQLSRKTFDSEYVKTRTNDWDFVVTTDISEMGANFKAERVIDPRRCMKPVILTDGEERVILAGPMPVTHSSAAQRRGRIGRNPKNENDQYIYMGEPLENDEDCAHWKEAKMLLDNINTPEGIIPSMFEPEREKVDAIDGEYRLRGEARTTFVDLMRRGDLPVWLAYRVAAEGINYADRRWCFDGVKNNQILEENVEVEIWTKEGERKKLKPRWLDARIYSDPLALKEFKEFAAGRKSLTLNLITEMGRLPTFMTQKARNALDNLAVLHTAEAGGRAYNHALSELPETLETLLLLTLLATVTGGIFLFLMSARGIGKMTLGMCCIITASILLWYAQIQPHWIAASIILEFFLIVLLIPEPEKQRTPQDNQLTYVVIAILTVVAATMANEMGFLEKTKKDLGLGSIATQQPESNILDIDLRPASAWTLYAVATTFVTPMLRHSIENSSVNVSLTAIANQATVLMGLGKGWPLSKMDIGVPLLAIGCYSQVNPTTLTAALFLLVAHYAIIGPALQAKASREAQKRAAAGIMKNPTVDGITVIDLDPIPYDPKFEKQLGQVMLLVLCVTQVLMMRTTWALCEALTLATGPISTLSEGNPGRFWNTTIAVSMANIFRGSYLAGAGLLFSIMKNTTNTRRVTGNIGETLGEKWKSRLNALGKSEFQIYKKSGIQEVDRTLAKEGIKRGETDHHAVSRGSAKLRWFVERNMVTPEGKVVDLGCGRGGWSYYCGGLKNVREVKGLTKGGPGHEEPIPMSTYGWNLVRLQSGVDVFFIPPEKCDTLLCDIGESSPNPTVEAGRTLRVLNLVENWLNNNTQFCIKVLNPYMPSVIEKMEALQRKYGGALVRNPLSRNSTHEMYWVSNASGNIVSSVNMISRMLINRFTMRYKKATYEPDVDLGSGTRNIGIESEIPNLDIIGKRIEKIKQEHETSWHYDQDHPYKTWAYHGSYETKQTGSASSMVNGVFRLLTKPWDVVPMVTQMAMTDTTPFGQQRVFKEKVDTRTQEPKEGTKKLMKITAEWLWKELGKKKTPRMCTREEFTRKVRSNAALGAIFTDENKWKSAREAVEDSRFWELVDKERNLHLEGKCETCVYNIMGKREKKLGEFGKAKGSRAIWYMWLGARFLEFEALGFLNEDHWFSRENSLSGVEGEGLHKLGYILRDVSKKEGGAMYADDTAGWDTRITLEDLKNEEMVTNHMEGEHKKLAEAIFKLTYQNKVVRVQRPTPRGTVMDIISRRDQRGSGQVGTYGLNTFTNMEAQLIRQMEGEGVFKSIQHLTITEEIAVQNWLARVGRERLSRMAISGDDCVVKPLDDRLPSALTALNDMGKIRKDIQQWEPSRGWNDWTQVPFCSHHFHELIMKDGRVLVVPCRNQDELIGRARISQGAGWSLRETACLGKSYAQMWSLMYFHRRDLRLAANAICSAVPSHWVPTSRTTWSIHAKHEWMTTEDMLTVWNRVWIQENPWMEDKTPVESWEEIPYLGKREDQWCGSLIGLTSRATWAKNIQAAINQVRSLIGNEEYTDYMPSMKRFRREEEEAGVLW

On to `Cc1cc(C)cc(NC(=O)CS(=O)(=O)c2cccc3nsnc23)c1`, for which the inhibition – broadly, the drop in the measured response relative to a control, in per cent – was -0.79% (inactive). On the same count and under the same terms, the value for `Cc1ccc(NS(=O)(=O)Cc2ccccc2)cc1Cl` was -1.36% (inactive); that for `CCC1CCCCN1S(=O)(=O)c1ccc2c(c1)CCN2C(C)=O` (configuration not stated) was -10.9% (inactive).

Turning to `CC(=O)c1ccc(-n2c(=O)[nH]c(=O)c3c(N)c(C(=O)c4ccc(Cl)cc4)sc32)cc1`, the inhibition was -6.85% (inactive).

As to `CC(C)(C)OC(=O)C[C@@H]1C/C=C\C[C@@H](CC(=O)N(CCO)Cc2ccccc2)C(=O)N2CCC[C@H]2COC1=O`, the inhibition was -2.31% (inactive). The inhibition under setting [1] was -4.54%. As to `CC1=NN(c2ccc(C)cc2C)C(=O)C1C(c1cccc(O)c1)C1C(=O)N(c2ccc(C)cc2C)N=C1C` (configuration not stated), the inhibition was 26.6% (inactive).

Regarding `CC1=NN(c2ccc(C)cc2C)C(=O)C1C(c1ccccc1O)C1C(=O)N(c2ccc(C)cc2C)N=C1C` (configuration not stated), the inhibition is 15.6% (inactive).

On to `CCc1ccc(OCC(O)CNC(C)(C)C)cc1` (configuration not stated), for which the inhibition is -2.07% (inactive). Same read-out and setting: the value for `CCOc1ccc(/C=C\c2nc(O)c([N+](=O)[O-])c(=O)[nH]2)cc1OCC` was -0.66% (inactive). On the same count and under the same terms, the value for `O=c1[nH]c(/C=C\c2cccc(Cl)c2)nc(O)c1[N+](=O)[O-]` was 15.9% (inactive). Consider `Clc1ccc(/C=C/c2nc3ccccc3[nH]2)c(Cl)c1`, for which the inhibition was 3.38% (inactive). The inhibition under setting [1] was -0.3%. Regarding `Cn1c(/C=C/c2ccc(Cl)cc2Cl)c([N+](=O)[O-])c(=O)n(C)c1=O`, the inhibition was 2.64% (inactive). The same measure, in the same setting: the value for `O=[N+]([O-])c1cccc(/C=C/c2ccncc2)c1` was 2.32% (inactive); that for `CCOc1ccc(/C=C/c2c([N+](=O)[O-])c(=O)n(C)c(=O)n2C)cc1` was 0.74% (inactive); that for `Clc1ccc(C=Cc2ccccn2)c(Cl)c1` was 3.5% (inactive). Still for that read-out and setting: the figure for `O=[N+]([O-])c1cccc(/C=C/c2nc[nH]c2[N+](=O)[O-])c1` is -14.1% (inactive). The same measure, in the same setting: the value for `O=[N+]([O-])c1cccc(C=NN2CCCCCC2)c1` was -2.33% (inactive); that for `O=c1cc(O)c2sc3nc4c(c(C(F)(F)F)c3c2[nH]1)CCCCC4` was 0.88% (inactive). Consider `Cc1cc(-c2csc(Nc3ccccn3)n2)ccc1F`, for which the inhibition was -8.87% (inactive). Still for that read-out and setting: the figure for `O=C(NCCCn1ccnc1)c1cccc(S(=O)(=O)Nc2ccccc2F)c1` is -2.82% (inactive); for `COc1cccc(N=C2SC(CC(=O)Nc3ccccc3)C(=O)N2Cc2ccccn2)c1` (configuration not stated) it is -4.38% (inactive); for `COc1ccc(-c2c(-c3cc(OC)cc(OC)c3)n(C)c3ccc(-c4ccc(OC)cc4F)cc23)cc1` it is -1.04% (inactive). Same read-out and setting: the figure for `O=C(CSc1nnc(-c2ccccc2)n1-c1ccccc1)N1c2ccccc2Sc2ccccc21` is -3.27% (inactive). Same read-out and setting: the figure for `Cc1nc(SCC(=O)N2c3ccccc3Sc3ccccc32)n[nH]1` is -1.38% (inactive); for `COCCCNCC(O)COc1cccc2[nH]c(C)cc12` (configuration not stated) it is 3.64% (inactive). `CC1(C)CC(CC(=O)O)(c2ccccc2)CCO1` (configuration not stated): the inhibition was -6.14% (inactive). The same measure, in the same setting: the figure for `C=CCNC(=O)c1ccc(OC)cc1` is -4.57% (inactive); for `Cc1ccc(S(=O)(=O)Oc2ccccc2/C=N/NC(N)=S)cc1` it is -0.7% (inactive); for `O/N=C\c1ccccc1Oc1ccc(F)cc1` it is -8.72% (inactive). `Cc1ccc(S(=O)(=O)Oc2ccccc2/C=N/O)cc1`: the inhibition was -1.81% (inactive). The same measure, in the same setting: the value for `O=C(O)/C=C\c1ccccc1Oc1ccc(F)cc1` was -0.72% (inactive); that for `Cc1ccc(S(=O)(=O)Oc2ccccc2/C=C2\SC(=O)NC2=O)cc1` was 12.8% (inactive); that for `Cc1ccc(S(=O)(=O)Oc2ccccc2/C=C2/SC(=O)NC2=O)cc1` was 6.22% (inactive). Still for that read-out and setting: the figure for `O=C1NC(=O)C(=Cc2ccccc2)N1` is -3.98% (inactive); for `O=c1cc(Cl)c(-c2ccccc2)n[nH]1` it is -1.61% (inactive). The same measure, in the same setting: the figure for `COc1ccc(NS(=O)(=O)c2cc(NC(=O)C3CC3)ccc2N2CCOCC2)cc1` is 0% (inactive); for `Cn1cnc([N+](=O)[O-])c1SCC(=O)NN` it is 1.55% (inactive).

As to `COc1ccc([N+](=O)[O-])cc1N(CC(=O)NC1CCCCC1)S(C)(=O)=O`, the inhibition is 1.47% (inactive).

`COc1cccc(CN2CC(C(=O)NCCOc3ccccc3F)CCC2=O)c1` (configuration not stated): the inhibition is -4.36% (inactive). On the same count and under the same terms, the value for `O=C1Cc2cc(S(=O)(=O)N3CCNCC3)ccc2N1` was 0.77% (inactive); that for `O=C(c1cccc(S(=O)(=O)N2CCN(c3ccc(F)cc3)CC2)c1)N1CCCC1` was -6.98% (inactive). Still for that read-out and setting: the value for `CCc1nc2sc(C)c(C)c2c(=O)n1CCO` was -0.54% (inactive); that for `O=C(Oc1ccc(NC2=C(Cl)C(=O)c3ccccc3C2=O)cc1)c1ccc([N+](=O)[O-])cc1` was 11.5% (inactive); that for `N/C(=N\S(=O)(=O)c1ccccc1)c1ccc([N+](=O)[O-])cc1` was -9.13% (inactive). Same read-out and setting: the figure for `CC(=O)c1cc2c(cc1F)C(C)(C)CCC2(C)C` is 5.57% (inactive); for `COc1c2ccoc2cc2oc(C)cc(=O)c12` it is -4.89% (inactive); for `COc1c2occc2c(OC)c2c(=O)cc(C)oc12` it is -2.99% (inactive). As for `Cc1ccc(CC2SC(N)=NC2=O)cc1` (configuration not stated), the inhibition was 0% (inactive). On the same count and under the same terms, the value for `CC(C)(C)NC(=O)NC(=O)CN1CCN(c2ccc(O)cc2)CC1` was 1.52% (inactive); that for `Cc1cc(N)n(-c2ccc(Cl)cc2)n1` was -6.66% (inactive); that for `Cc1ccc(-n2cc3ccc([N+](=O)[O-])cc3n2)cc1` was -5.66% (inactive). Still for that read-out and setting: the figure for `Cc1cccc(-n2cc(-c3ccc([N+](=O)[O-])cc3)[nH]c2=S)c1` is -5.13% (inactive).

Regarding `Cn1c2nc(=O)[nH]c(=O)c-2cc2ccccc21`, the inhibition was -2.42% (inactive). In the case of `Cc1ccc(C)c(-n2c3nc(=O)n(C)c(=O)c-3cc3ccccc32)c1`, the inhibition is 0% (inactive). The same measure, in the same setting: the figure for `Cc1ccc(S(=O)(=O)n2cnc3cc([N+](=O)[O-])ccc32)cc1C` is 0.8% (inactive); for `Cc1ccc(-n2c(C)nn(Cc3ccc([N+](=O)[O-])cc3)c2=O)cc1` it is -7.53% (inactive). Same read-out and setting: the figure for `Cc1ccc(-n2c3nc(=O)[nH]c(=O)c-3cc3c(C)nn(-c4ccccc4)c32)c(C)c1` is 4.54% (inactive); for `Cc1cccc(-n2cnc3cc([N+](=O)[O-])ccc32)c1` it is 0% (inactive).

As for `O=S(=O)(c1ccc(Cl)cc1)N1CCN(CCc2ccncc2)CC1`, the inhibition was -1.66% (inactive).

`Cc1cccc(C(C)C)c1NC(=O)COC(=O)CNS(=O)(=O)c1ccccc1`: the inhibition is 0% (inactive).
